Measurements: PubChem BioAssay (EPA / NIEHS)
“And” between values parts separate entries of the source, which are not always exact repeats. Identical values can stand only once. Results filed as inconclusive are left out. Some structures have more than one record in an assay (separate samples or runs), and their calls can disagree. The source made the active and inactive calls. The calls were made as follows, unless noted: active = hit-call score of the fitted dose curve at least 0.9, where 1 is the maximum; inactive = score below 0.9.

Key:
[1] = read-out: Nuclear factor erythroid 2-related factor 2 (Homo sapiens) (UniProt Q16236); assay: LTEA_HepaRG_NFE2L2: Life Technologies and Expression Analysis (LTEA) Assay for Nuclear factor erythroid 2-related factor 2 (NFE2L2) Transcription Factor using HepaRG (AID 2283527); details: mRNA level, 48 h; actives raise or lower the signal
Method in brief: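 Human liver HepaRG line treated in duplicate for 48 h with an eight-point series topping at 100 uM. Gene expression of NFE2L2 by qRT-PCR, bidirectionally fitted against the vehicle control.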

[2] = read-out: succinate dehydrogenase complex iron sulfur subunit B (SDHB), SDHB (gene 6390); assay: LTEA_HepaRG_SDHB: Life Technologies and Expression Analysis (LTEA) Assay for succinate dehydrogenase complex iron sulfur subunit B (SDHB) using HepaRG (AID 2283528); details: mRNA level, 48 h; actives raise or lower the signal
Method in brief: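 A human HepaRG culture in serum-free induction medium received test chemicals for 48 h over an eight-point range capped at 100 uM. SDHB expression change was quantified by qRT-PCR.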

[3] = read-out: Signal transducer and activator of transcription 3 (Homo sapiens) (UniProt P40763); assay: LTEA_HepaRG_STAT3: Life Technologies and Expression Analysis (LTEA) Assay for Signal transducer and activator of transcription (STAT3) using HepaRG (AID 2283529); details: mRNA level, 48 h; actives raise or lower the signal
Method in brief: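 In this transcriptional endpoint, HepaRG cultures receive test chemicals at up to 100 uM for 48 h, tested in duplicate. STAT3 mRNA is normalized to ACTB, GAPDH and POLR2A.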

[4] = read-out: solute carrier (SLCO1B1), SLCO1B1 (gene 10599); assay: LTEA_HepaRG_SLCO1B1: Life Technologies and Expression Analysis (LTEA) Assay for solute carrier (SLCO1B1) using HepaRG (AID 2283530); details: mRNA level, 48 h; actives raise or lower the signal
Method in brief: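 HepaRG, serum-free induction medium, 48 h dosing, 8-pt half-log from 100 uM, 0.5% DMSO vehicle, duplicates. Readout: SLCO1B1 mRNA, qRT-PCR, ACTB/GAPDH/POLR2A normalization; up or down fit vs DMSO.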

[5] = read-out: sulfotransferase 2A1 (SULT2A1), SULT2A1 (gene 6822); assay: LTEA_HepaRG_SULT2A1: Life Technologies and Expression Analysis (LTEA) Assay for sulfotransferase 2A1 (SULT2A1) using HepaRG (AID 2283531); details: mRNA level, 48 h; actives raise or lower the signal
Method in brief: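 Transcript levels of SULT2A1, quantified by qRT-PCR and normalized to three housekeeping genes, serve as the readout. Human HepaRG cultures receive test chemicals for 48 h at up to 100 uM in half-log steps, with 0.5% DMSO vehicle.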

[6] = read-out: Transforming Growth Factor (TGFA), TGFA (gene 7039); assay: LTEA_HepaRG_TGFA: Life Technologies and Expression Analysis (LTEA) Assay for Transforming Growth Factor (TGFA) using HepaRG (AID 2283532); details: mRNA level, 48 h; actives raise or lower the signal
Method in brief: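 Gene expression of TGFA was quantified by qRT-PCR after human HepaRG cells were treated for 48 h with test chemicals (eight concentrations, highest 100 uM, 0.5% DMSO). Activity in either direction was fitted relative to DMSO.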

[7] = read-out: Transforming Growth Factor (TGFB1), TGFB1 (gene 7040); assay: LTEA_HepaRG_TGFB1: Life Technologies and Expression Analysis (LTEA) Assay for Transforming Growth Factor (TGFB1) Transporter using HepaRG (AID 2283533); details: mRNA level, 48 h; actives raise or lower the signal
Method in brief: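 HepaRG, 48 h post-plating, switched to serum-free induction medium; chemicals 100 uM top, half-log, 8 pts, 0.5% DMSO, dup; 48 h exposure; RNA → Fluidigm TaqMan qRT-PCR; norm ACTB/GAPDH/POLR2A; bidirectional fit vs DMSO.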

[8] = read-out: TIMP1, TIMP1 (gene 7076); assay: LTEA_HepaRG_TIMP1: Life Technologies and Expression Analysis (LTEA) Assay for TIMP1 using HepaRG (AID 2283534); details: mRNA level, 48 h; actives raise or lower the signal
Method in brief: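 Readout is TIMP1 mRNA level measured by qRT-PCR and normalized to three housekeeping genes. Human HepaRG cells were treated for 48 h in duplicate at eight concentrations up to 100 uM (0.5% DMSO); gain or loss fitted against DMSO.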

[9] = read-out: Tumor necrosis factor receptor 1 (TNFRSF1A), TNFRSF1A (gene 7132); assay: LTEA_HepaRG_TNFRSF1A: Life Technologies and Expression Analysis (LTEA) Assay for Tumor necrosis factor receptor 1 (TNFRSF1A) using HepaRG (AID 2283535); details: mRNA level, 48 h; actives raise or lower the signal
Method in brief: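 Read-out is TNFRSF1A transcript level by TaqMan qRT-PCR, normalized to three housekeeping genes, scored as gain or loss of signal versus 0.5% DMSO. Human HepaRG cells received test chemicals for 48 h at up to 100 uM (half-log series).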

[10] = read-out: Thyroid Hormone Responsive (THRSP), THRSP (gene 7069); assay: LTEA_HepaRG_THRSP: Life Technologies and Expression Analysis (LTEA) Assay for Thyroid Hormone Responsive (THRSP) using HepaRG (AID 2283536); details: mRNA level, 48 h; actives raise or lower the signal
Method in brief: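 Cell model: human HepaRG, approx. 100,000 cells/well, 0.5% DMSO vehicle. Exposure lasts 48 h; phenobarbital 1 mM serves as induction positive control. Gene expression is measured by qRT-PCR against three endogenous control genes.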

[11] = read-out: Cellular tumor antigen p53 (Homo sapiens) (UniProt P04637); assay: LTEA_HepaRG_TP53: Life Technologies and Expression Analysis (LTEA) Assay for Tumor Protein P53 (TP53) using HepaRG (AID 2283537); details: mRNA level, 48 h; actives raise or lower the signal
Method in brief: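 Gain or loss of TP53 mRNA signal is scored relative to 0.5% DMSO after 48 h chemical treatment of HepaRG liver cells, tested in duplicate at eight half-log concentrations up to 100 uM.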

[12] = read-out: UDP glucuronosyltransferase (UGT1A1), UGT1A1 (gene 54658); assay: LTEA_HepaRG_UGT1A1: Life Technologies and Expression Analysis (LTEA) Assay for UDP glucuronosyltransferase (UGT1A1) using HepaRG (AID 2283538); details: mRNA level, 48 h; actives raise or lower the signal
Method in brief: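 HepaRG, 48 h chemical exposure (top 100 uM, half-log 8-pt, 0.5% DMSO vehicle), duplicate wells; qRT-PCR (TaqMan, Fluidigm array) for UGT1A1 mRNA, housekeeping-normalized; bidirectional curve fit vs DMSO baseline.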

[13] = read-out: UDP glucuronosyltransferase (UGT1A6), UGT1A6 (gene 54578); assay: LTEA_HepaRG_UGT1A6: Life Technologies and Expression Analysis (LTEA) Assay for UDP glucuronosyltransferase (UGT1A6) using HepaRG (AID 2283539); details: mRNA level, 48 h; actives raise or lower the signal
Method in brief: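 HepaRG, 48 h post-plating switch to serum-free induction medium; chemical 48 h, 100 uM top, half-log x8, duplicate, 0.5% DMSO. Phenobarbital 1mM induction control. UGT1A6 mRNA by TaqMan qRT-PCR; gain/loss fit vs DMSO.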

[14] = read-out: X-box binding protein 1 (XBP1), XBP1 (gene 7494); assay: LTEA_HepaRG_XBP1: Life Technologies and Expression Analysis (LTEA) Assay for X-box binding protein 1 (XBP1) using HepaRG (AID 2283540); details: mRNA level, 48 h; actives raise or lower the signal
Method in brief: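 Transcript levels of XBP1, measured by qRT-PCR and normalised to three housekeeping genes, were fitted bidirectionally relative to 0.5% DMSO controls. Human HepaRG cells received eight-point half-log dilutions from 100 uM for 48 h.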

[15] = LTEA_HepaRG_LDH_cytotoxicity: Cytotoxicity Assessment in the Life Technologies and Expression Analysis (LTEA) Assay (AID 2283563; active = hit-call score of the fitted dose curve at least 0.9, where 1 is the maximum;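 as to AC50: LDH activity released into spent culture medium as a marker of cell death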)
Method in brief: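 Cells were thawed and plated for 48 h. Medium was then replaced with serum-free induction medium. Chemicals (8 half-log points, maximum 100 uM, 0.5% DMSO) were added in duplicate for 48 h, after which spent medium was assayed for LDH.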

[16] = ATG_XTT_Cytotoxicity: Cytotoxicity Assessment in the Attagene TRANS-FACTORIAL HepG2 Assay (AID 2283584; active = hit-call score of the fitted dose curve at least 0.9, where 1 is the maximum)
Method in brief: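 Cells: human HepG2, transiently transfected with MRTU reporter constructs. Exposure 24 h. Readout: XTT, cell number. Baseline/neg ctrl DMSO; loss-of-signal scored.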

[17] = TOX21_p53_BLA_p3_viability: Viability Assessment in the Tox21 HCT-116 p53 Agonism Beta-lactamase Assay, Phase 3 (AID 2283593; active = hit-call score of the fitted dose curve at least 0.9, where 1 is the maximum;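 also: cells exposed to compound for 16 h before reading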)
Method in brief: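 HCT-116 cells (4000/well) rested 5 h at 37C, then got DMSO compounds by pin tool (217-fold dilution) for 16 h at 37C, 5% CO2. After the bla read, CellTiter-Glo was added and luminescence read at 30 min, room temperature.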

[18] = target: Cellular tumor antigen p53 (Homo sapiens) (UniProt P04637); assay: TOX21_p53_BLA_p3_ratio: Tox21 HCT-116 p53 Agonism Beta-lactamase Assay, Ratio, Phase 3 (AID 2283596; active = hit-call score of the fitted dose curve at least 0.9, where 1 is the maximum)
Method in brief: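 Cells were seeded at 4000/well, rested 5 h at 37C, then dosed with DMSO compound solutions (217-fold dilution) for 16 h. CCF4-AM substrate was loaded for 2 h at room temperature, and the 460/530 nm emission ratio was fitted for gain of signal versus DMSO.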

[19] = TOX21_p53_BLA_p4_viability: Viability Assessment in the Tox21 HCT-116 p53 Agonism Beta-lactamase Assay, Phase 4 (AID 2283597; active = hit-call score of the fitted dose curve at least 0.9, where 1 is the maximum;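 also: hits lower the luminescence signal meaning cytotoxicity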)
Method in brief: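 Readout: ATP luminescence (CellTiter-Glo), measured 30 min after reagent addition at RT. The reagent followed a 2 h CCF4-AM incubation, and the cells had been exposed to compound for 16 h at 37C.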

Measured: AC50

Chain of Signal transducer and activator of transcription 3 (Homo sapiens) (P40763 whole entry, looked up): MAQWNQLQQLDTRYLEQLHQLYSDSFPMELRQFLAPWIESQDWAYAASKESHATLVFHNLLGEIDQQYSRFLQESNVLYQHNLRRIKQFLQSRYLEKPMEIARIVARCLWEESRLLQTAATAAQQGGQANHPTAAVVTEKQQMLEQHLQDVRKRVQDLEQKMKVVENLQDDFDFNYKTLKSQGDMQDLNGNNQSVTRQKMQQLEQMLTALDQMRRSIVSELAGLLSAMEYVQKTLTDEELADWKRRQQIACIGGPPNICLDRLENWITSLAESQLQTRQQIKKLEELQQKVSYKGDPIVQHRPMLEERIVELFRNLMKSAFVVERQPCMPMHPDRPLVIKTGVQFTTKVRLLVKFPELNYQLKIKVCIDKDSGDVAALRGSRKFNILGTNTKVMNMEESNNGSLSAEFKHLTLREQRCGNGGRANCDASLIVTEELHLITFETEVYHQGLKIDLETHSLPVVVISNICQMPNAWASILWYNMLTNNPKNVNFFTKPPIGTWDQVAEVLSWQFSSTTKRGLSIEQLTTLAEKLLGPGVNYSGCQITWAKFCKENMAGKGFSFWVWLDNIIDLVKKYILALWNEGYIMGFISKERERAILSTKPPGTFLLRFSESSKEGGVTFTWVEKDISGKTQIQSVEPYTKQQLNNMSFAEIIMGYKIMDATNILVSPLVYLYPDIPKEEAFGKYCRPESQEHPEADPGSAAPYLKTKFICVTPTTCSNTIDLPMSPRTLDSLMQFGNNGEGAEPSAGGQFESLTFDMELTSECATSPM
Chain of Cellular tumor antigen p53 (Homo sapiens) (P04637 whole entry, looked up): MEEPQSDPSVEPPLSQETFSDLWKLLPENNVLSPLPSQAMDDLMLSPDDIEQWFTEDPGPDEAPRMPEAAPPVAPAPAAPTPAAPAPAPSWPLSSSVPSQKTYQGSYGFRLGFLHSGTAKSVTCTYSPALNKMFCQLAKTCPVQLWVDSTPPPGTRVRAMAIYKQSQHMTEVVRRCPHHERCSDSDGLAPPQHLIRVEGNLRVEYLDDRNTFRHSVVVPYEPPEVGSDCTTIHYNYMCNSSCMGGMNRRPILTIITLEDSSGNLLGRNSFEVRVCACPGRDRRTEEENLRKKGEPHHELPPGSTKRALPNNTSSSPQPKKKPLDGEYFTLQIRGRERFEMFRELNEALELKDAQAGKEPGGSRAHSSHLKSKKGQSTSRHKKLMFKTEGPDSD
Chain of Nuclear factor erythroid 2-related factor 2 (Homo sapiens) (Q16236 whole entry, looked up): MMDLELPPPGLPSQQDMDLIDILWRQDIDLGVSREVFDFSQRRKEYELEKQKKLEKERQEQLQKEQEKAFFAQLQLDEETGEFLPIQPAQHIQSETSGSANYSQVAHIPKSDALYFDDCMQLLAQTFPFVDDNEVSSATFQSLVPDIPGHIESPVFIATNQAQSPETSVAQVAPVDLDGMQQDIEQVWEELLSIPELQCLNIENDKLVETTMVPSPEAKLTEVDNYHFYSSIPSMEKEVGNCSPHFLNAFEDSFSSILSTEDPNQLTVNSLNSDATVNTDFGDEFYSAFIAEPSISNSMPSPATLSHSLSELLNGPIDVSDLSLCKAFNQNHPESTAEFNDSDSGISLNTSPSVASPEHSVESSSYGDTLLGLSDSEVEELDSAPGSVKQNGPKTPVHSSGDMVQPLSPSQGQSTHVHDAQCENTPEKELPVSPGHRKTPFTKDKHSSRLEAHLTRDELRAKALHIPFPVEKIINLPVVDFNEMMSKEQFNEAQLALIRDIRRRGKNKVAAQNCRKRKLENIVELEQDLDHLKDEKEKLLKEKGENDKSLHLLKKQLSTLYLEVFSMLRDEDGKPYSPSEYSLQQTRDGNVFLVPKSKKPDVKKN

C[C@]12CC[C@@H]3c4ccc(O)cc4C[C@@H](CCCCCCCCCS(=O)CCCC(F)(F)C(F)(F)F)[C@H]3[C@@H]1CC[C@@H]2O (some centres undefined)
active: [2] 11.6 µM | [4] 25 µM | [5] 24.9 µM | [6] 0.0998 µM | [7] 0.121 µM | [9] 0.0802 µM | [10] 13.7 µM | [11] 0.0628 µM | [12] 26.9 µM | [13] 50 µM | [14] 0.0493 µM
inactive: [1] | [3] | [8] | [15] | [16] | [17] | [18] | [19]

CCNc1nc(N)nc(Cl)n1
active: [12] 1.03 µM
not listed: [16] | [17] | [19]
inactive: all other assays above

Oc1ccc(C(c2ccc(O)cc2)C(Cl)(Cl)Cl)cc1
inactive: [10] | [16] | [17]
active: [1] 78.2 µM | [2] 80.6 µM | [3] 76.8 µM | [5] 84.3 µM | [6] 80.7 µM | [7] 87.1 µM | [8] 79.2 µM | [9] 87.3 µM | [11] 90.4 µM | [12] 88.5 µM | [13] 79.2 µM | [14] 74.1 µM | [15] 76.4 µM | [17] 46.1 µM | [18] 72.1 µM and 74.2 µM | [19] 38.3 µM and 80.7 µM
